The panel holds about 79,000 compounds, 15% with a hit somewhere; the sample as a whole holds those more often. Cut-off read from the data, not from the text of the source: active = growth inhibition above about 70%; inactive = the rest.
Columns and labels:
[1] = NCI Yeast Anticancer Drug Screen. Data for the rad50 strain (AID 155);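 note: 0% = growth of vehicle-only cultures of the same strain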; details: S. cerevisiae rad50 strain growth inhibition; at 50.0 µM; hits give high values
Method in brief: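 Genetically altered yeast (DNA repair pathway); compound treatment; growth inhibition vs vehicle ctrl.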

[2] = NCI Yeast Anticancer Drug Screen. Data for the mec2-1 strain (AID 157); details: S. cerevisiae mec2-1 strain, at 50.0 µM, hits give high values
Method in brief: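 mec2-1 yeast strain, carrying an alteration in DNA damage repair or cell cycle control, was exposed to compounds; growth inhibition was measured relative to vehicle-treated controls.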

[3] = NCI Yeast Anticancer Drug Screen. Data for the sgs1 mgt1 strain (AID 161);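 note: 0% = growth of cultures given vehicle only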; details: S. cerevisiae sgs1 mgt1 strain, at 50.0 µM, hits give high values
Method in brief: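 Growth of a repair-deficient yeast mutant was monitored after compound treatment and expressed as inhibition relative to vehicle-treated cultures.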

[4] = NCI Yeast Anticancer Drug Screen. Data for the cln2 rad14 strain (AID 165);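 note: 0% = growth equal to vehicle treated cultures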; details: S. cerevisiae cln2 rad14 strain, at 50.0 µM, hits give high values
Method in brief: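 Yeast carrying cln2 and rad14 alterations (cell cycle control and DNA damage repair) were exposed to compounds. Growth inhibition was measured against vehicle-treated controls.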

[5] = NCI Yeast Anticancer Drug Screen. Data for the bub3 strain (AID 167); details: S. cerevisiae bub3 mutant strain, at 50.0 µM, hits give high values
Method in brief: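 Yeast carrying a defined mutation is treated with each compound, and growth is compared with that of vehicle-exposed cells to give inhibition.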

[6] = NCI Yeast Anticancer Drug Screen. Data for the mlh1 rad18 strain (AID 175); details: S. cerevisiae mlh1 rad18 strain growth inhibition; at 50.0 µM; hits give high values
Method in brief: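 Growth inhibition of the yeast strain was measured after compound exposure and expressed relative to vehicle-treated controls. The strain carries defined defects in DNA damage repair.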

Measured: growth inhibition

CCOC(=O)/C(C#N)=C/c1ccc(-c2cc(C(F)(F)F)cc(C(F)(F)F)c2)o1
inactive: [1] -17.9% | [2] -7% | [3] -8% | [4] -15.4% | [5] -2.5% | [6] -0.8%

O=C(Cl)c1cc(I)c(I)c(I)c1
inactive: [1] 41% | [2] 47.3% | [3] 54.3% | [4] 37.2% | [5] 53.2% | [6] 40%

COc1ccc(C(=O)CC(=O)CCC(=O)Nc2ccc(Cl)cc2Cl)cc1
inactive: [1] 26.4% | [2] 19.1% | [3] 20.9% | [4] 19.8% | [5] 8.2% | [6] 7.75%

Cc1cc2c(cc1C)NC1C(=O)C(c3ccccc3Cl)OC1=N2 (stereo unspecified)
inactive: [1] -1.2% | [2] -10.4% | [3] -2.4% | [4] 4.55% | [5] 0.55% | [6] 3.15%

CC(=O)Oc1cccc(OC(=O)Nc2ccc(C)c(NC(=O)Oc3cccc(OC(C)=O)c3)c2)c1
inactive: [1] 26.2% | [2] 22.6% | [3] 9.75% | [4] 19.3% | [5] -0.4% | [6] 34.5%

CC1(C)C2CC3C(=CCC4C(=O)C5CC=C6C(CC7CC6C7(C)C)C5C(=O)C43)C1C2 (stereo unspecified)
inactive: [1] 23.6% | [2] -6.1% | [3] 14% | [4] -20% | [5] -5.2% | [6] -1.65%

O=C1c2cccc3cc([N+](=O)[O-])cc(c23)C(=O)N1C(Cc1ccccc1)c1ccccc1 (stereo unspecified)
inactive: [1] 4.1% | [2] -6.05% | [3] 16.4% | [4] 15.1% | [5] 10.6% | [6] 19.1%

O=S(=O)(c1ccccc1)c1cccc2c[n+]3ccccc3cc12
inactive: [1] 34.6% | [2] 9.35% | [3] 39.2% | [4] 24.6% | [5] 22.5% | [6] 24.9%

O=C1c2cc([N+](=O)[O-])ccc2-c2c(I)cccc21
inactive: [1] 4.25% | [2] 2.7% | [3] -5.35% | [4] 5.75% | [5] -9.25% | [6] -6.45%

COc1ccc(C(=O)O)c2c(=O)c3ccccc3[nH]c12
inactive: [1] -28.8% | [2] -3.2% | [3] -8.55% | [4] 17.2% | [5] 3.2% | [6] 26.8%

CC(O)C(O)C(=O)NN (stereo unspecified)
inactive: [1] -1% | [2] 0.3% | [3] 11.4% | [4] 4% | [5] -2.9% | [6] -6.95%

O=C(O)c1c(Br)c(Br)c(Br)c(Br)c1C1c2ccc(O)cc2Oc2cc(O)ccc21
inactive: [1] 20.4% | [2] 25% | [3] 35% | [4] -7.75% | [5] -2.6% | [6] 26.6%

O=C1CCCC2C(O)CCC[C@H]12 (stereo partly specified)
inactive: [1] -9% | [2] -2.9% | [3] -21.8% | [4] 1% | [5] -7.7% | [6] -1.9%

COc1ccc2cc(CC(=O)c3ccccc3)ccc2c1
inactive: [1] -24.2% | [2] -6.95% | [3] -11.2% | [4] -37.8% | [5] -17.1% | [6] -3.5%

CCOc1cc2c(cc1O)CC[C@@H]1[C@@H]2CC[C@]2(C)C(N)CC[C@@H]12 (stereo partly specified)
inactive: [1] -0.95% | [2] 5.85% | [3] -18.2% | [4] -33.1% | [5] -20.1% | [6] -8.8%

O=C1c2cc(Cl)ccc2-c2ccc(N=Cc3ccccc3Cl)cc21
inactive: [1] 1.65% | [2] -1.55% | [3] -7.8% | [4] -89.5% | [5] 34.1% | [6] -1.35%

CCOC(=O)C(Cl)Cc1ccccc1 (stereo unspecified)
inactive: [1] 4.75% | [2] 13.4% | [3] 13.4% | [4] 5.45% | [5] -5.15% | [6] 1.9%

COc1cccc(OC)c1NC(=O)NCCCl
inactive: [1] -8.3% | [2] 14.6% | [3] 2.25% | [4] 50.8% | [5] 0.15% | [6] 14.4%

CCOC(Cn1ncc(C#N)c1N)OCC
inactive: [1] -13.7% | [2] -7.75% | [3] -25.5% | [4] -15.9% | [5] -5.95% | [6] 5.65%

COc1ccccc1Nc1nc(NNC(=O)Cc2ccccc2)nc(NNC(=O)c2ccncc2)n1
inactive: [1] 27.4% | [2] 36.2% | [3] 25.3% | [4] 17.6% | [5] 22.7% | [6] 25.6%

Cc1cc2c(cc1C)NC(=O)C(NC(=O)c1ccc(Cl)cc1)C=N2 (stereo unspecified)
inactive: [1] -0.55% | [2] 15.6% | [3] 15.1% | [4] -27.4% | [5] 5.95% | [6] 2.95%

CC(C)CC(=O)NC(C(=O)NC(C(=O)NC(CC(C)C)C(O)CC(=O)NC(C)C(=O)NC(CC(C)C)C(O)CC(=O)O)C(C)C)C(C)C (stereo unspecified)
inactive: [1] 5.8% | [2] -18.4% | [3] -20.9% | [4] 7.6% | [5] 5.95% | [6] -9.75%

CCOC(=O)C(C)=P(c1ccccc1)(c1ccccc1)c1ccccc1
inactive: [1] -1.6% | [2] -5.8% | [3] -1% | [4] -39.2% | [5] -0.7% | [6] -11.3%

CC1CN(C(C)(C)C)CO1 (stereo unspecified)
inactive: [1] -0.3% | [2] -10.4% | [3] -18.6% | [4] 8.3% | [5] -26.5% | [6] -25.6%

NNC(=S)N/N=C(\c1nc2ccc(Cl)cc2[nH]c1=O)C(O)c1cccc([N+](=O)[O-])c1 (stereo unspecified)
inactive: [1] 48.6% | [2] 27.6% | [3] 12% | [4] -17.1% | [5] 27.4% | [6] -8.4%

Cc1cc(S(=O)(=O)Nc2nc(N)nc(N3CCOCC3)n2)c(SCC(=O)O)cc1Cl
inactive: [1] 5.75% | [2] 19.4% | [3] 15.2% | [4] 12.9% | [5] 6.25% | [6] 18.2%

O=S(=O)(O)c1cc[n+]([O-])cc1
inactive: [1] 1.6% | [2] 12.7% | [3] -2.8% | [4] 32.5% | [5] 11.8% | [6] -8.65%

CCCC1OCC(C)(CC)CO1 (stereo unspecified)
inactive: [1] 27.6% | [2] -2.55% | [3] -4.9% | [4] 12% | [5] -9.65% | [6] -9.05%

O=C(O)CCSC1(SCCC(=O)O)CCCCC1
inactive: [1] -23.9% | [2] -17.9% | [3] -8.55% | [4] -3.25% | [5] -9% | [6] -23.6%

CC(=O)N(C)c1ccc(O)cc1
inactive: [1] 14.6% | [2] -16.1% | [3] -16.1% | [4] -18.6% | [5] -8.9% | [6] 9.2%

Cc1cccc2c1Oc1ccccc1C2N1C(=O)/C(=C/c2ccc(Cl)c(Cl)c2)SC1=S (stereo unspecified)
inactive: [1] -3.8% | [2] -10.2% | [3] 6.75% | [4] 33.8% | [5] -17.8% | [6] 0.4%

Cc1nc(N)nc(-c2ccccc2)c1N=Nc1ccccc1Br
inactive: [1] 5.55% | [2] 0.15% | [3] 4.4% | [4] -6.95% | [5] -0.85% | [6] 11.8%

Clc1ccc2ncccc2c1
inactive: [1] 29.8% | [2] 18% | [3] 7.7% | [4] -24.1% | [5] 7.95% | [6] 17%

O=C(/C(=C(/[O-])C(F)(F)F)[n+]1ccc2ccccc2c1)C(F)(F)F
inactive: [1] -16.4% | [2] -2.4% | [3] -5.3% | [4] -40.1% | [5] -28.6% | [6] -0.4%

Oc1c(/N=N/C(=S)NCCCN2CCN(CCCNC(=S)/N=N/c3[nH]c4ccccc4c3O)CC2)[nH]c2ccccc12
inactive: [1] 22.8% | [2] 6.45% | [3] 20.6% | [4] -2.7% | [5] -17.8% | [6] 14.9%

CCOC(=O)c1cnc(N)nc1N
inactive: [1] 6.35% | [2] -16.1% | [3] -6.3% | [4] -88.3% | [5] -8.3% | [6] 24.1%

COC(=O)C12C3C4C1C1C2C3C41C(=O)OC(C)(C)C (stereo unspecified)
inactive: [1] 18% | [2] 1.35% | [3] 9.2% | [4] 4.5% | [5] 23.9% | [6] 15.2%

Cc1nc(C#N)c(=N)n(CCCO)c1-c1ccccc1
inactive: [1] 7.2% | [2] -8.45% | [3] 10.3% | [4] -28.5% | [5] 16.4% | [6] 5.15%

CCNC(=O)C1CCN(Cc2c[nH]c3ccccc23)CC1
inactive: [1] -19.4% | [2] 0.1% | [3] 33.2% | [4] -12.9% | [5] 0.6% | [6] -18.1%

C#CCC1(C(=O)OCC)C(=O)c2ccccc2N(C)C1=O (stereo unspecified)
inactive: [1] 16.9% | [2] 1.55% | [3] 31.1% | [4] 11.4% | [5] 14% | [6] 6.95%

CCc1cc(Cl)c(O)c(Cl)c1
inactive: [1] 4.2% | [2] 18.2% | [3] 6.2% | [4] -0.15% | [5] 17.5% | [6] 19%

From PubChem BioAssay (NCI)
